# Vif-A3G inh: qHTS for Inhibitors of Vif-A3G Interactions: qHTS. HeLa A3G-eYFP + Vif (tagged APOBEC3G with the HIV-1 protein that degrades it), YFP fluorescence, overnight. Potency, µM (highest dose often 46.1 µM), without a hit: top-dose activity, negative = active, usual class: inhibitors. hit rate 0.076% among 410,000. AID 602310, 2012. DNA dC->dU-editing enzyme APOBEC-3G (Homo sapiens), Q9HC16; further: potency means the concentration at half of the fitted maximal effect; on the % scale 0 is the no-effect control and ±100 the full control effect; nearly all actives have a fitted effect of over 60% in size
# Target sequence (Q9HC16 whole entry, looked up): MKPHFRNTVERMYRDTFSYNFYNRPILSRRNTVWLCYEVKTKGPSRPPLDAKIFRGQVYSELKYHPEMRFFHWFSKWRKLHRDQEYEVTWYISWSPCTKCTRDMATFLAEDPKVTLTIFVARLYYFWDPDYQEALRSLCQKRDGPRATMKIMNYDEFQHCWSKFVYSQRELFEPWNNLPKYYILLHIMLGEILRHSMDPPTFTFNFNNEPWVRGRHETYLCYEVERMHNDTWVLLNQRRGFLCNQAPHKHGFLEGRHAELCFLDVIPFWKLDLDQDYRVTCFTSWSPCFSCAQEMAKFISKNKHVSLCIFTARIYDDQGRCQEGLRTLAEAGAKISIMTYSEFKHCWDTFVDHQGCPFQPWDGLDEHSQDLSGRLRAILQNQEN
#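 Read-out is eYFP fluorescence (Ex 488/Em 500-530) from Vif-expressing HeLa A3G-eYFP cells; more signal means A3G escaped Vif-mediated degradation. Cells plated overnight, compound pinned in, incubated overnight at 37 deg C.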
# Epigenetic derep: Quantitative High-Throughput Screen for Regulators of Epigenetic Control. murine LDR cells, GFP reporter derepression, 30 h. Potency, µM (top dose mostly 53.9 µM), for the others: at the highest dose GFP activation, usual class: activators. hit rate 0.2% among 280,000. AID 1865, 2009; further: potency means the concentration at half of the fitted maximal effect; % of control where 0% means no effect; nearly all actives have a fitted effect of over 60% in size
#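 In this reporter-derepression format, murine cells bearing a silenced integrated CMV-GFP locus incubate with test compound (30 h, 37 C), then are washed and imaged; fluorescent objects of 20–120 um count as induced cells.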
# Glioma ERSR ind: qHTS for Inducers of the Endoplasmic Reticulum Stress Response (ERSR) in Human Glioma: qHTS; U87-MG GRP78 promoter luciferase reporter, 16 h; Potency, µM, for inactives: at the highest dose activation, hits mostly activators; hit rate 0.02% among 420,000; further: potency means the concentration at half of the fitted maximal effect; series mostly up to about 76 µM; % of control where 0% means no effect; nearly all actives have a fitted effect of over 35% in size
#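 ERSR induction read as luciferase luminescence (Bright-Glo, 10 min at room temperature) in stably transfected human U87-MG glioma cells exposed to compounds for 16 h, using GRP78 as sensor.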
# Vif-APOBEC3F blk: qHTS for Inhibitors of Vif-A3F Interactions: qHTS; hit rate 0.2% among 390,000; Potency, µM (series often up to 46.1 µM), for the others: top-dose activity, negative = active; HeLa A3F-eYFP + Vif (tagged APOBEC3F with the HIV-1 protein that degrades it), YFP fluorescence increase; further: potency means the concentration at half of the fitted maximal effect; % of control where 0% means no effect; nearly all actives have a fitted effect of over 65% in size
#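 Fluorescence increase (Ex 488/Em 500-530) after overnight compound treatment at 37 deg C flags inhibition of Vif-driven A3F-eYFP loss in stable HeLa A3F-eYFP/Vif cells seeded overnight beforehand.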
# C127i cell count: Parental Cell Counter Screen Assay for Epigenetic Modulators: Hit Validation | hit rate 20% among 60 | shares compounds with Epigenetic derep | mouse c127i parental cells, fluorescent cell count, 30 h | Potency, µM, for inactives: at the highest dose fluorescent cell count, most hits filed as activators
# HCC4017 viab: HCC4017 Cell Viability Secondary Assay for qHTS Assay for Epigenetic Modulators; hit rate 30% among 45; shares compounds with Epigenetic derep; Potency, µM (titrated, usually from 46.1 µM), for inactives: top-dose activity change, negative = cytotoxicity, most hits filed as cytotoxic; HCC4017 NSCLC viability, CellTiter-Glo ATP luminescence, 72 h
# H358 tox: H358 Cell Viability Secondary Assay for qHTS Assay for Epigenetic Modulators: Round 2; Potency, µM (doses to about 46.1 µM), for the others: top-dose activity change, negative = viability loss, usual class: cytotoxic; H358 NSCLC viability, ATP luminescence, 72 h; shares compounds with Epigenetic derep; hit rate 30% among 45
# An asterisk follows results filed as active; ? = inconclusive; · = no result given. In the library only some 0.35% were active in any assay of this set; here they are far more common. The call rests on the fitted dose curve; in most records, active means well fitted curve in the direction sought with a large enough effect; inconclusive means small, poorly fitted or top-dose-only effect, or another doubt; inactive means no such curve, though single readings can be large; an effect the other way counts as inactive or inconclusive.
SMILES,Vif-A3G inh,Epigenetic derep,Glioma ERSR ind,Vif-APOBEC3F blk,C127i cell count,others
CCN(CC)c1ccc2c(c1)oc(=O)c1c(Cl)cc(=O)oc12,?,8.91µM*,-15.1%,25.1µM*,31.6µM*,
CCN1C[C@]2(C)CC[C@H](O)[C@@]34[C@@H]5C[C@@H]6[C@@H](OC)C[C@@](O)(C5[C@H]6O)[C@@H](C[C@@H]23)[C@@H]14,·,-0.2%,·,·,·,
Cc1cccc(-n2c(/C=C/c3c(C)[nH]c4ccccc34)nc3ccccc3c2=O)c1,-10.1%,3.98µM*,-1.7%,10µM*,·,
C[N+]1(C)C2CC[C@H]1CC(OC(=O)[C@@H](CO)c1ccccc1)C2 (stereo partly drawn),·,·,-3.6%,·,·,
COc1ccc(OC)c(N2C(=O)NC(=O)/C(=C\c3ccc([N+](=O)[O-])s3)C2=O)c1,-19.6%,?,-1.4%,1.7%,6.0%,HCC4017 viab=-9.2%;H358 tox=-26.1%
CCCC(C)C1(CC)C(=O)NC(=S)NC1=O (stereo not drawn),·,-4.6%,-6.7%,·,·,
O=C(Oc1ccccc1)N1CCC[C@@]2(CCN(Cc3ccccc3)C2)C1,·,·,-0.2%,·,·,
Cc1cccc(-n2c(/C=C/c3ccc([N+](=O)[O-])o3)nc3ccccc3c2=O)c1,?,0.0%,0.5%,8.91µM*,·,
O=c1c2ccccc2nc(/C=C/c2ccc([N+](=O)[O-])o2)n1-c1ccc(O)cc1,?,1.5%,-13.4%,?,·,
CCCCn1c(O)c(C(=O)/C=C/c2c[nH]c3ccccc23)c(=O)[nH]c1=O,3.16µM*,?,-0.2%,-339.4%,·,
C[C@H]1C[C@@H](C)C(=O)[C@@H]([C@H](O)CC2CC(=O)NC(=O)C2)C1,-5.0%,?,-4.9%,2.0%,3.0%,
